Screening data as filed in PubChem BioAssay.
CRFBP-R2 block: antagonists of CRF-binding protein/CRF-R2 receptor complex; HEK293 CRF-R2/CRF-BP, CRF-induced calcium fluorescence; inhibition, % at 11.8 µM; 0.59% of 350,000 active; AID 588475;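 active = inhibition of the ligand-induced calcium signal above about 50% at the single tested concentration, limit read from the data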
Myeloid diff MLP: compounds promoting myeloid differentiation. ER-HoxA9 myeloid progenitors, lysozyme-GFP differentiation, flow cytometry. AID 624256. calls only at 10 µM. 1% of 360,000 active;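 active = normalized GFP-positive differentiation at or above the plate's own cutoff, the solvent-only control mean plus 3 SD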;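 also: cells exposed to compound for four days before flow analysis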
CRFBP-R2 agonist: CRF-BP/CRF-R2 complex agonism; HEK293 CRF-R2/CRF-BP, calcium dye fluorescence (FLIPR); percent of saturating CRF peptide response; activation, % at 13.2 µM; 0.46% of 350,000 active; AID 588473;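 active = activation of at least 50%, plus an integration ratio under a set limit after plate pattern correction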;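 also: plate controls were neutral control wells without compound for no effect and CRF at EC100 for full effect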
Cardiac RTF inh: cardiac RTF calcium desensitization; inhibition, % at 7.15 µM; AID 493244; IANBD-labeled cardiac RTF, Ca2+ fluorescence; 0.12% of 340,000 active;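 active = inhibition above the mean inhibition of all tested compounds plus 3 SD, cut at about 17% in these data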;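 also: assay run at fixed EC70 calcium of 1.6 mM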
cardiac RTF act: increases calcium sensitivity of human cardiac regulated thin filaments; IANBD-labeled TnC RTF fluorescence at EC20 calcium; 0% EC20 calcium, 100% full calcium; AID 493008; 0.24% of 340,000 active; P19429+P45379; activation, % at 7.2 µM;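 active = activation above the mean over all tested compounds plus 3 SD, cut at about 30% in these data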;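 also: rise in fluorescence read as greater calcium sensitivity of cardiac thin filaments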
Numbers without * were called inactive. Only some compounds are listed: those with a hit (about 2.2% of all), similar ones and a draw of the others.

COCCNC(=S)N1CCN(c2cccc(C)c2C)CC1 was read as CRFBP-R2 block 9, Myeloid diff MLP inactive, CRFBP-R2 agonist -1, Cardiac RTF inh -2 and cardiac RTF act -1.
C=Cn1cc[n+](CC(=O)c2ccc(Cl)cc2)c1 was read as CRFBP-R2 block 117*, Myeloid diff MLP inactive, CRFBP-R2 agonist 4, Cardiac RTF inh -7 and cardiac RTF act -1.
Screening CCCCc1nc2ccccc2c(NC(=O)CN(CC)CC)c1CCC returned CRFBP-R2 block 98*, Myeloid diff MLP inactive, CRFBP-R2 agonist 0, Cardiac RTF inh 2 and cardiac RTF act -12.
Cc1nc(Nc2cccc(F)c2)c2oc3ccccc3c2n1 was read as CRFBP-R2 block -24, Myeloid diff MLP active, CRFBP-R2 agonist 0, Cardiac RTF inh -4 and cardiac RTF act -2.
NC(Cc1ccc(Cl)cc1)c1csc(NC(=O)NCCc2ccccc2)n1 (stereo not drawn) was read as Myeloid diff MLP inactive.
`CCOc1ccc(C(CC(=O)O)n2cnnn2)cc1` (stereo not drawn) gave CRFBP-R2 block -21, Myeloid diff MLP inactive, CRFBP-R2 agonist 4, Cardiac RTF inh -7 and cardiac RTF act -1.
